# Inconclusive results are not listed. Entries that show only a call come without a potency. Unmarked numbers belong to inactive results. The source made the active and inactive calls. The call rests on the fitted dose curve; in most records, active means well fitted inhibition curve with a large enough effect; inconclusive means small, poorly fitted or top-dose-only effect; inactive means flat fitted curve, though single readings scatter.
# Key:
# PC49 = assay: qHTS profiling for inhibitors of Plasmodium falciparum proliferation (AID 504749); further: nearly all actives have a fitted effect of over 60% in size; conditions: P. falciparum in erythrocytes, SYBR Green DNA, 72 h; series mostly up to 28.7 µM
# Outline: (§1)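 P. falciparum-infected erythrocytes (0.3% parasitemia, 2.5% hematocrit) incubated with compound 72 h at 37 C, 5% CO2. Parasite DNA detected by SYBR Green after lysis, overnight at room temperature; normalised to 0.29 uM artemisinin and DMSO.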
# SC27B = assay: as above; conditions: P. falciparum in erythrocytes, SYBR Green DNA, 72 h; series mostly up to 28.7 µM
# Outline: as §1
# TAB109 = assay: as above; conditions: P. falciparum in erythrocytes, SYBR Green DNA, 72 h; series mostly up to 28.7 µM
# Outline: as §1
# TAB113 = assay: as above; conditions: P. falciparum in erythrocytes, SYBR Green DNA, 72 h; series mostly up to 28.7 µM
# Outline: as §1
# TAB165 = assay: as above; conditions: P. falciparum in erythrocytes, SYBR Green DNA, 72 h; series mostly up to 28.7 µM
# Outline: as §1
# W2 = assay: as above; conditions: P. falciparum in erythrocytes, SYBR Green DNA, 72 h; series mostly up to 28.7 µM
# Outline: as §1
# [1] = target: Tyrosyl-DNA phosphodiesterase 1 (Homo sapiens) (UniProt Q9NUW8); assay: Confirmation Assay for Inhibitors of Tyrosyl-DNA Phosphodiesterase (TDP1) (AID 489007); conditions: recombinant human TDP1 enzymatic activity, dose-response; further: potency means the concentration at half of the fitted maximal effect; nearly all actives have a fitted effect of over 40% in size
# Tyrosyl-DNA phosphodiesterase 1 (Homo sapiens), sequence (Q9NUW8 whole entry, looked up): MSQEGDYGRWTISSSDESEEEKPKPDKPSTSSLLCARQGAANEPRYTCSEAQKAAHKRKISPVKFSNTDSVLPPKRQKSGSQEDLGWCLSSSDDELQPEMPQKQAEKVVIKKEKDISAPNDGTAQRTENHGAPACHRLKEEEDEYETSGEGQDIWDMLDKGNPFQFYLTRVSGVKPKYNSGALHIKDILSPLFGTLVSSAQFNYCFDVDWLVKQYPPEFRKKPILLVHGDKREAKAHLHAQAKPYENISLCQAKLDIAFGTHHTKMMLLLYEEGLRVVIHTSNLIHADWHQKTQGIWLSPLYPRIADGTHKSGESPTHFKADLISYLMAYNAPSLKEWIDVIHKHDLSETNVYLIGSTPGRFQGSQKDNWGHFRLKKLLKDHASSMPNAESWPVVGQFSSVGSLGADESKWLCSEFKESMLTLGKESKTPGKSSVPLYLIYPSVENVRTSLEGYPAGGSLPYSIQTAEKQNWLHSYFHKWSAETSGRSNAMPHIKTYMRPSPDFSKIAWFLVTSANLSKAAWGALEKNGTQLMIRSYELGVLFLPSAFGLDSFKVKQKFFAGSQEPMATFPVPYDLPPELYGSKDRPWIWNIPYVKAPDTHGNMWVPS
# Outline: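 Tdp1 1 nM + cpd, 15 min RT; add biotin/phosphotyrosine-FITC oligo 15 nM, 5 min RT; add AS donor/acceptor beads 10 ug/ml, 10 min RT; read AlphaScreen. No-enzyme wells = max signal.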
smiles,measurement,setting,value
CO/N=C(/C(=O)N[C@@H]1C(=O)N2C(C(=O)O)=C(C[n+]3ccc(N)n3CCO)CS[C@H]12)c1csc(N)n1,Potency,PC49,inactive
same,Potency,SC27B,inactive
same,Potency,TAB109,inactive
same,Potency,TAB113,inactive
same,Potency,TAB165,inactive
same,Potency,W2,inactive
OC[C@@H]1[C@@H](c2ccc(Cl)cc2)C(c2cccc(Cl)c2)=NN1c1ccccc1,Potency,[1],50.1 µM (active)
O=C(O)CCCN1C(=O)/C(=C\c2ccco2)SC1=S,Potency,[1],2.82 µM (active)
